# KOR antag MB: OPRK1 (human) antagonism, Maybridge screen. P41145. OPRK1 cells, antagonist mode, fluorescence readout. inhibition, % at 9 µM. 16,000 compounds, 0.4% hits; in the data active = inhibition above about 50%
# luminol inh ctr: luminol signal inhibition, Nox1 inhibitor counter-screen; HRP/luminol/H2O2 chemiluminescence counterscreen; inhibition, % at 6.7 µM; 16,000 compounds, 0.4% hits; note: reference of the scale not given here
# PME-1 Maybr inh: Maybridge compound blocking human PME-1; Q9Y570; recombinant PME-1, FP-Rh probe fluorescence polarization; inhibition, % at 9 µM; 16,000 compounds, 0.5% hits; in the data active = inhibition above about 30%
# NOTCH ag: agonists of NOTCH signaling; NOTCH signaling luciferase reporter cells, luminescence; activation, % at 2.5 µM; 15,000 compounds, 0.4% hits; AID 434982; in the data active = activation above about 2.2%
# Nox1 inhibitor: blocks human NADPH oxidase 1 activity; Q9Y5S8; HT29 cells, luminol chemiluminescence ROS; inhibition, % at 6.7 µM; 16,000 compounds, 0.81% hits; AID 1792
# Target sequence (Q9Y5S8 whole entry, looked up): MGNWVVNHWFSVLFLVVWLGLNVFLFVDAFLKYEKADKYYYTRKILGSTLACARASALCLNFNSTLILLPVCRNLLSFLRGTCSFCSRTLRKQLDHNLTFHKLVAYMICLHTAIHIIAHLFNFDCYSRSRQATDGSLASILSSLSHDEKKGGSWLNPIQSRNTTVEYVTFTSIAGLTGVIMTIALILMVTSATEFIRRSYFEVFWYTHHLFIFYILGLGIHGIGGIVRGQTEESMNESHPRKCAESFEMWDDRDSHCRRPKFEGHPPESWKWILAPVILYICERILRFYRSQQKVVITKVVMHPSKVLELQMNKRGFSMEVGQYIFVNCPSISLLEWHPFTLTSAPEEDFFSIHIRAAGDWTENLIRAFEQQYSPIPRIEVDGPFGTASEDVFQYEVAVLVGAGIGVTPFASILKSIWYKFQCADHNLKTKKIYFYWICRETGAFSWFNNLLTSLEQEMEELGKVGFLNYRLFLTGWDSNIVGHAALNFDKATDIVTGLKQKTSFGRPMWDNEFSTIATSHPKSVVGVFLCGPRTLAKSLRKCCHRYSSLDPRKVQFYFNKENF
# An asterisk follows results filed as active; nt = no result shown. Shown are actives, neighbours in structure and some others; about 2.5% of the full set was active somewhere. Cut-off read from the data, not from the text of the source, unless noted: active = inhibition above about 75%; inactive = the rest.
SMILES,KOR antag MB,luminol inh ctr,PME-1 Maybr inh,NOTCH ag,Nox1 inhibitor
CC(=O)C(C#N)c1nc(-c2ccc(Cl)c(C)c2)cs1 (configuration not stated),10.1,17.0,5.6,0.0,26.6
O=C(CSc1nnc(SCC(=O)c2cccc([N+](=O)[O-])c2)s1)c1cccc([N+](=O)[O-])c1,-9.5,92.2*,4.0,-0.1,17.6
O=C(CCc1ccc(O)cc1)NNc1c([N+](=O)[O-])cc(C(F)(F)F)cc1[N+](=O)[O-],6.2,-4.1,4.9,0.2,28.4
COc1ccc(C(=O)NNc2c([N+](=O)[O-])cc(C(F)(F)F)cc2[N+](=O)[O-])cc1,16.2,3.6,4.5,0.8,89.4*
COC(=O)CC(CC(=O)OC)(c1cc(C)c(O)c(C)c1)c1cc(C)c(O)c(C)c1,-0.2,77.5*,7.4,-0.6,21.1
O=C(NNc1ccc(-c2csnn2)cc1)c1ccc(Cl)cc1,15.1,75.1*,6.4,-0.2,56.5
CC[n+]1c(C)csc1Nc1ccc(N2CC(C)OC(C)C2)cc1 (configuration not stated),11.7,11.9,3.2,0.2,104.6*
COc1ccc(C(=O)N/N=C(/C(=O)O)c2ccccc2)cc1,8.6,1.2,-1.4,0.0,-7.3
N#C/C(=C\c1ccc(O)cc1)c1ccc([N+](=O)[O-])cc1,9.4,100.6*,3.8,0.7,0.0
COc1ccc([N+](=O)[O-])c(S(=O)(=O)c2ccc(Cl)cc2)n1,81.6*,5.9,2.9,-1.3,-95.6
CCOC(=O)c1cc(N2C(=O)c3ccccc3C2=O)ccc1N1CCCCC1,-17.2,4.2,-3.4,0.0,-21.1
Cn1nc(-c2ccccc2)cc1NC(=O)Nc1cccs1,7.5,26.2,31.7*,-0.1,-38.1
Cc1nc(C)c(-c2ccnc(NC(=O)Nc3ccc(Cl)cc3)n2)s1,13.0,0.7,0.1,-1.0,-38.5
Cc1nn(C)c(NNC(=O)c2ccccc2C(=O)O)c1[N+](=O)[O-],0.3,3.7,5.4,-0.1,62.6
O=C(NNc1c([N+](=O)[O-])cc(C(F)(F)F)cc1[N+](=O)[O-])c1ccccc1-n1cccc1,-39.2,-9.0,-7.9,-0.7,102.4*
O=C(NNc1nc(-c2cccc([N+](=O)[O-])c2)cs1)c1ccccc1Cl,1.3,0.9,3.8,-0.1,75.2*
COc1ccccc1N1CCN(C(=O)Nc2ccc(C)cc2)CC1,-16.9,-9.9,-0.5,-0.4,-6.7
CSc1nsc(SC)c1C(=O)NN1CCOCC1,8.7,-2.8,1.2,0.6,6.1
Cn1c(-c2cc(C(C)(C)C)nn2Cc2ccc(F)cc2)n[nH]c1=S,-2.8,99.4*,6.7,0.6,4.7
CN=C(C)/C(C(=O)OC)=C(/O)c1c([N+](=O)[O-])c(C)nn1C,0.8,-7.7,5.7,-0.3,8.8
O=c1c(Cl)c2oc3ccccc3nc-2c2ccccc12,26.0,7.0,8.7,-0.5,90.1*
COCCOc1ccc([N+](=O)[O-])cc1C(=O)O,7.1,-2.7,1.4,nt,5.0
O=C1CSC(c2ccccn2)N1Cc1ccc(F)cc1 (configuration not stated),7.8,2.1,-2.0,0.2,-27.1
CN(N)C(=S)NC(C)(C)C,6.8,-2.7,2.5,-0.5,16.9
COC(=O)c1ccccc1C(=O)c1cc(C)c(O)c(C)c1,16.2,-10.8,4.1,-0.1,-0.5
SMILES,KOR antag MB,luminol inh ctr,PME-1 Maybr inh,NOTCH ag,Nox1 inhibitor
COC(=O)c1ccccc1NC(=S)Nc1ccc(Cl)cn1,5.5,98.4*,6.4,0.1,17.6
CS(=O)(=N/C=C(\C#N)C(=O)c1cccs1)c1ccc(OC(=O)c2ccc(Cl)cc2)cc1 (configuration not stated),13.9,9.1,-2.9,-0.5,-46.3
CCOC(=O)/C(C#N)=C/Nc1ccsc1C(=O)OC,17.1,-4.0,4.4,-0.5,29.3
Cn1cc(Cl)c(/C=C(\C#N)S(=O)(=O)C(C)(C)C)n1,14.1,25.2,3.8,0.5,12.4
Cn1cc(Br)c(-c2cccc(NC(=O)c3nccnc3C(=O)O)c2)n1,16.1,-5.4,6.7,0.2,19.1
N/C(=N/OC(=O)Nc1cccc(C(F)(F)F)c1)C1COc2ccccc2O1 (configuration not stated),6.1,-2.0,0.1,2.4*,-5.3
S=c1[nH]nc(Cc2n[nH]c(=S)n2-c2ccccc2)n1-c1ccccc1,9.1,95.2*,0.2,-0.2,-27.7
CC(C)=C/C(C)=N/Nc1c([N+](=O)[O-])cc(C(F)(F)F)cc1[N+](=O)[O-],1.9,5.7,2.4,-0.3,-56.5
Cc1nn(C(=O)c2cc(C)n(-c3ccccc3)n2)c(C)c1Br,-15.7,-3.7,41.3*,-0.6,-15.0
Cn1c(=O)c2c(NCc3ccccc3)cc(=O)n(C)c2n(C)c1=O,16.6,3.8,-0.5,8.5*,-48.1
COc1ccccc1NS(=O)(=O)c1ccc(Cl)s1,-5.5,2.7,32.0*,nt,-16.6
COc1ccc(CNC(=S)NCCCO)cc1,-6.8,98.2*,3.7,-0.5,-51.2
CSC(=CC(=O)c1ccncc1)SC,1.8,-4.6,3.2,3.5*,-18.4

# High-throughput results deposited in PubChem BioAssay by The Scripps Research Institute Molecular Screening Center.
